From PubChem BioAssay AID1159580 (chemical genetic matrix, 2015)
Where “and” joins values, the source holds several entries; their conditions need not be identical. Equal entries are not always repeated. Among all 5,500 compounds or so, about 2,000 (36%) were called active. Not shown: some 18% with an inconclusive outcome. Cut-off read from the data, not from the text of the source: active = normalized growth mostly below about 0.91 (no sharp cut-off); inconclusive = no clear call, values can overlap the other calls; inactive = mostly above about 0.92. The list shows a part of the results.

Assay: chemical genetic growth profiling, strain panel (AID 1159580);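 note: tested at 20 µM; growth read once vehicle control cultures reached saturation at 30 °C; 1 = growth at the plate median or of vehicle wells; lower values mean less growth of the strain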
Conditions: S. cerevisiae deletion strains, growth OD

Measured: normalized growth

ClC1=C(Cl)C2(Cl)C3C4C=CC(C4)C3C1(Cl)C2(Cl)Cl (configuration not stated)
inactive: locus YAL013W, strain DEP1, hits give low values 0.989 | locus YAL021C, strain ccr4, hits give low values 0.987 | locus YAL026C, strain drs2, hits give low values 0.993 | locus YAL030W, strain snc1, hits give low values 1 | locus YBL061C, strain skt5, hits give low values 1.01 | locus YBR009C, strain hhf1, hits give low values 0.992 | locus YBR021W, strain FUR4, hits give low values 1 | locus YBR023C, strain chs3, hits give low values 0.997 | locus YBR171W, strain sec66, hits give low values 0.988 | locus YBR229C, strain ROT2, hits give low values 0.997 | locus YBR231C, strain swc5, hits give low values 1 | locus YBR279W, strain paf1, hits give low values 1.01 | locus YCL011C, strain gbp2, hits give low values 0.999 | locus YCL016C, strain dcc1, hits give low values 0.999 | locus YCL029C, strain bik1, hits give low values 0.972 | locus YCL061C, strain MRC1, hits give low values 0.993 | locus YCL069W, strain vba3, hits give low values 0.997 | locus YCR088W, strain abp1, hits give low values 0.991 | locus YDL005C, strain med2, hits give low values 0.999 | locus YDL035C, strain GPR1, hits give low values 0.949 | locus YDL040C, strain nat1, hits give low values 0.998 | locus YDL074C, strain BRE1, hits give low values 0.969 | locus YDL101C, strain DUN1, hits give low values 0.993 | locus YDL134C, strain PPH21, hits give low values 0.992 | locus YDL185W, strain tfp1, hits give low values 1 | locus YDL192W, strain arf1, hits give low values 0.997 | locus YDR001C, strain nth1, hits give low values 0.996 | locus YDR069C, strain doa4, hits give low values 0.99 | locus YDR101C, strain arx1, hits give low values 1 | locus YDR137W, strain rgp1, hits give low values 0.956 | locus YDR150W, strain NUM1, hits give low values 1 | locus YDR159W, strain sac3, hits give low values 0.901 | locus YDR162C, strain NBP2, hits give low values 1 | locus YDR195W, strain ref2 0.955 | locus YDR297W, strain sur2, hits give low values 1 | locus YDR318W, strain mcm21, hits give low values 0.981 | locus YDR334W, strain swr1, hits give low values 0.993 | locus YDR335W, strain msn5, hits give low values 1 | locus YDR388W, hits give low values 0.985 | locus YDR392W, strain spt3, hits give low values 1 | locus YDR502C, strain sam2, hits give low values 0.994 | locus YEL003W, strain gim4, hits give low values 1 | locus YEL037C, strain rad23, hits give low values 1 | locus YEL061C, strain CIN8 (second series), hits give low values 1 | locus YEL061C, strain CIN8, hits give low values 1 | locus YER015W, strain faa2, hits give low values 1 | locus YER016W, strain bim1, hits give low values 0.994 | locus YER110C, hits give low values 0.99 | locus YER111C, strain swi4, hits give low values 1 | locus YER155C, strain BEM2 (second series), hits give low values 0.998 | locus YER155C, strain BEM2, hits give low values 0.978 | locus YER167W, strain BCK2, hits give low values 0.977 | locus YFR010W, strain ubp6, hits give low values 0.988 | locus YGL078C, strain dbp3, hits give low values 1 | locus YGL086W, strain mad1, hits give low values 0.967 | locus YGL167C, strain pmr1, hits give low values 0.983 | locus YGL173C, strain kem1, hits give low values 0.992 | locus YGL227W, strain vid30, hits give low values 0.996 | locus YGL240W, strain doc1, hits give low values 0.981 | locus YGL248W, strain PDE1, hits give low values 0.997 | locus YGL253W, strain hxk2, hits give low values 0.983 | locus YGR078C, strain PAC10, hits give low values 1.01 | locus YGR135W, strain pre9, hits give low values 0.982 | locus YGR229C, strain SMI1, hits give low values 0.952 | locus YGR252W, strain gcn5, hits give low values 0.961 | locus YHR013C, strain ard1, hits give low values 1.08 | locus YHR027C, strain rpn1, hits give low values 0.988 | locus YHR030C, strain SLT2, hits give low values 1 and 0.976 | locus YHR079C, strain IRE1 (second series), hits give low values 0.983 | locus YHR079C, strain IRE1, hits give low values 0.979 | locus YHR094C, strain hxt1, hits give low values 1 | locus YHR129C, strain ARP1, hits give low values 1 | locus YHR142W, strain chs7, hits give low values 1.01 | locus YHR200W, strain rpn10, hits give low values 0.99 | locus YIL066C, strain RNR3, hits give low values 0.941 | locus YIL073C, strain SPO22, hits give low values 0.874 | locus YIL125W, strain kgd1, hits give low values 1 | locus YIR030C, strain dcg1, hits give low values 0.991 | locus YJL092W, strain hpr5, hits give low values 0.992 | locus YJL095W, strain BCK1 (second series), hits give low values 0.994 | locus YJL095W, strain BCK1, hits give low values 1.01 and 1.03 | locus YJL115W, strain asf1, hits give low values 0.989 | locus YJL134W, strain LCB3, hits give low values 0.999 | locus YJL154C, strain vps35, hits give low values 0.992 | locus YJL164C, strain tpk1, hits give low values 0.981 | locus YJL166W, strain qcr8, hits give low values 0.99 | locus YJL168C, strain set2, hits give low values 0.991 | locus YJL187C, strain SWE1 (second series), hits give low values 1 | locus YJL187C, strain SWE1, hits give low values 1.01 | locus YJR043C, strain POL32, hits give low values 0.981 | locus YJR066W, strain TOR1, hits give low values 0.975
active: locus YJL129C, strain trk1, hits give low values 0.85
